Molecules are shown by their SMILES.

The subject of assay [1] is Vero E6 infected with SARS-CoV-2. The assay can be described thus: inhibition of SARS-CoV-2 cytopathic effect; higher = more antiviral protection, active = above 15. Particulars: 48 h.
The test system is the same in assay [2]. The experiment in a line: morphology score (similarity to uninfected cells); higher = more like uninfected cells. The following applies: 24 h.

Take `O=C1CCC(N2C(=O)c3ccccc3C2=O)C(=O)N1` (stereo unspecified) [thalidomide]: the “inhibition of SARS-CoV-2 cytopathic effect” value (“inhibition” for short) was 5.17% (inactive) in assay [1] (1 nM); -1.38% (inactive) in assay [1] (8.33 nM); -2.47% (inactive) in assay [1] (100 nM); -1.68% (inactive) in assay [1] (833.33 nM); -4.45% (inactive) in assay [1] (10000 nM).

On to `CC(C)N(CC[C@H](c1ccccc1)c1cc(CO)ccc1O)C(C)C` [5-hydroxymethyl-tolterodine], for which the “inhibition” value in assay [1] (1 nM) is -1.98% (inactive); in assay [1] (8.33 nM), -1.4% (inactive); in assay [1] (100 nM), -1.82% (inactive); in assay [1] (833.33 nM), 2.8% (inactive); in assay [1] (10000 nM), -3.28% (inactive).

Compound `C[C@]12CC[C@H]3[C@@H](CCC4=CC(=O)CC[C@@]43C)[C@@H]1CC[C@@H]2O` (10 µM) registered a morphology score in assay [2] of -0.0371.

As for `CO/N=C1\C[C@]2(C[C@@H]3C[C@@H](C/C=C(\C)C[C@@H](C)/C=C/C=C4\CO[C@@H]5[C@H](O)C(C)=C[C@@H](C(=O)O3)[C@]45O)O2)O[C@H](/C(C)=C/C(C)C)[C@H]1C` [moxidectin], the “inhibition” value in assay [1] (1 nM) was -5.37% (inactive); in assay [1] (8.33 nM) it was -7.08% (inactive); in assay [1] (100 nM), -3.57% (inactive); in assay [1] (833.33 nM) it was -4.07% (inactive); in assay [1] (10000 nM), 2.53% (inactive).

With `CC(CN(C)C)CN1c2ccccc2CCc2ccccc21` (stereo unspecified) [trimipramine], the “inhibition” value in assay [1] (1 nM) was -3.96% (inactive); in assay [1] (8.33 nM), -0.87% (inactive); in assay [1] (100 nM), -0.5% (inactive); in assay [1] (833.33 nM), -2.02% (inactive); in assay [1] (10000 nM) it was -3.88% (inactive).

`C[N+](C)(CCOc1ccccc1)Cc1ccccc1` [bephenium-hydroxynaphthoate]: the “inhibition” value is 2.11% (inactive) in assay [1] (1 nM); 0.87% (inactive) in assay [1] (8.33 nM); 0.58% (inactive) in assay [1] (100 nM); 0.22% (inactive) in assay [1] (833.33 nM); -0.72% (inactive) in assay [1] (10000 nM).

Regarding `Cc1sc2c(c1C)C(c1ccc(Cl)cc1)=N[C@@H](CC(=O)Nc1ccc(O)cc1)c1nnc(C)n1-2`, the “inhibition” value in assay [1] (1 nM) was 1.01% (inactive); in assay [1] (8.33 nM), 0.43% (inactive); in assay [1] (100 nM), -1.47% (inactive); in assay [1] (833.33 nM) it was -3.68% (inactive); in assay [1] (10000 nM), -9.86% (inactive).

(Values after the supplement of paper PMC13380429.)
